High-throughput results (PubChem)
An excerpt weighted towards active compounds, which were near 1.5% of everything screened.
IDE act: boosts human insulin-degrading enzyme activity in HEK cells. FAbeta-B cleavage, fluorescence polarization; 0% vehicle, 100% cell-free pure enzyme wells. activation, % at 5.96 µM. AID 493087. 340,000 tested, 0.073% active;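 active = activation above the mean of all tested compounds plus 3 SD, set per screening campaign, cut at about 17% in these data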
CRFR2-BP ag: CRF-BP/CRF-R2 complex agonism | HEK293 CRF-R2/CRF-BP, calcium dye fluorescence (FLIPR); percent of saturating CRF peptide response | activation, % at 13.2 µM | 350,000 tested, 0.46% active;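 active = activation of at least 50%, plus an integration ratio under a set limit after plate pattern correction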;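 note: plate controls were neutral control wells without compound for no effect and CRF at EC100 for full effect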
cardiac RTF act: increases calcium sensitivity of human cardiac regulated thin filaments; IANBD-labeled TnC RTF fluorescence at EC20 calcium; 0% EC20 calcium, 100% full calcium; 340,000 tested, 0.24% active; AID 493008; activation, % at 7.2 µM;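 active = activation above the mean over all tested compounds plus 3 SD, cut at about 30% in these data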;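 note: rise in fluorescence read as greater calcium sensitivity of cardiac thin filaments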
IDE inh: inhibits human insulin-degrading enzyme in HEK cells. inhibition, % at 5.59 µM. 320,000 tested, 0.41% active. P14735. FAbetaB cleavage, fluorescence polarization;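 active = percent inhibition above the average of all tested compounds plus 3 SD, set per screening campaign, cut at about 16% in these data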;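 note: IDE supplied by intact live HEK cells; FP after avidin binding of uncleaved biotin substrate so inhibition keeps polarization high; 0% = DMSO wells and 100% = 60 µM reference IDE inhibitor Ii1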
CRFBP-R2 block: CRF-BP/CRF-R2 complex antagonism | HEK293 CRF-R2/CRF-BP, CRF-induced calcium fluorescence | inhibition, % at 11.8 µM | 350,000 tested, 0.59% active | AID 588475;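 active = inhibition of the ligand-induced calcium signal above about 50% at the single tested concentration, limit read from the data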
Cardiac RTF inh: cardiac RTF calcium desensitization | P19429+P45379 | IANBD-labeled cardiac RTF, Ca2+ fluorescence | inhibition, % at 7.15 µM | 340,000 tested, 0.12% active;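 active = inhibition above the mean inhibition of all tested compounds plus 3 SD, cut at about 17% in these data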;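 note: assay run at fixed EC70 calcium of 1.6 mM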
Numbers without * were called inactive; i = inactive; / = no result shown.

SMILES | IDE act | CRFR2-BP ag | cardiac RTF act | IDE inh | CRFBP-R2 block | Cardiac RTF inh
O=C1CSC(=S)N1N=Cc1c(F)cccc1Cl | / | 55* | / | / | 29 | /
Cc1onc(-c2c(F)cccc2Cl)c1C(=O)N1CCN(c2ncc(Br)cn2)CC1 | 9 | 0 | -1 | 7 | 74* | 5
Cc1ccc(C(=O)NN2C(=O)/C(=C/c3cn(C)c4ccccc34)SC2=S)cc1 | -18 | 43 | 77* | 3 | -91 | -55
CC1(C)Cc2c(sc(/N=C/N3CCCC3)c2C#N)C(C)(C)N1 | 2 | 10 | 1 | -5 | 62* | -17
Cc1ccc(C)c(S(=O)(=O)N2CCN(C(=O)Cn3c(=O)cnc4ccccc43)CC2)c1 | 2 | -2 | -2 | -9 | 13 | -3
Cc1c(-c2ccc(O)cc2)nc2nc(-c3ccccc3)c(-c3ccccc3)nn12 | / | / | / | 92* | / | /
O=C(O)c1ccccc1C(=O)NCc1c(Cl)cccc1Sc1ccc(Cl)cc1 | 3 | 8 | -2 | 1 | 9 | 4
CCN(CC)Cc1c(O)ccc2c1O/C(=C\C=C\c1ccccc1)C2=O | -3 | 41 | 113* | 6 | -25 | -165
Cc1ccc(S(=O)(=O)/N=C2/NC(=O)/C(=C\c3ccccc3)S2)cc1 | 0 | -1 | -2 | 4 | 15 | 0
Cc1cc(NC(=O)CCC(=O)N(Cc2ccccc2)C2(C(=O)NC3CCCCC3)CCCC2)no1 | 10 | -1 | 0 | 3 | -16 | -3
COC(=O)C1(CC2CC(c3ccncc3)=NO2)CCN(C(=O)OC(C)(C)C)CC1 (stereo unspecified) | 0 | 3 | 7 | -4 | -2 | 8
Cc1c(Cc2ccccc2)c(=O)n2c([nH]c3ccccc32)c1C#N | 0 | 33 | -4 | 1 | 11 | 4
CN1C(=O)C(N=Nc2ccccc2C(=O)O)N(C)C1=S (stereo unspecified) | -42 | 39 | 2 | 21* | -57 | 0
Cc1[nH]c2ccccc2c1SCc1nnc(SCc2ccccc2)n1C | 5 | -3 | 1 | 8 | 115* | -6
CCNc1nc(NCC)n2c(SCC(=O)Nc3ccc(CC)cc3)nnc2n1 | 2 | -1 | -5 | -4 | 3 | -4
COc1ccc(C(=O)NNC(=S)NC(=O)c2ccc(F)cc2)cc1Br | / | 77* | / | 12 | -4 | /
CC(C)CC1C(=O)N(Cc2cn(CCC3OCCO3)nn2)CCS(=O)(=O)N1Cc1ccc(-c2ccncc2)cc1 (stereo unspecified) | / | -2 | / | / | 1 | /
CC(C)c1ccc(/C=C/C(=O)NC(=S)Nc2ccc(CN3CCOCC3)cc2)cc1 | -10 | -2 | -9 | 18* | -35 | -7
C#CCOCCOCCOCCNc1nc(N2CCN(C(=O)CCCCCCCCCCNC(=O)[C@H]([C@@H](C)CC)n3cc(CCCCN=C(N)N)nn3)CC2)nc(N2CCN(C(=O)CCCCCCCCCCNC(=O)[C@H]([C@@H](C)CC)n3cc(CCCCN=C(N)N)nn3)CC2)n1 | / | / | / | -7 | / | /
Cc1ccc(-n2cccn2)c(CN2CCC(CO)(CCc3ccccc3)CC2)c1 | 1 | -1 | 6 | / | -8 | 4
O=C(CCCCn1c(=O)c2ccccc2n(Cc2ccc(F)cc2Cl)c1=O)NCc1ccco1 | 0 | -3 | -5 | 2 | 75* | 6
CCN1C(=O)/C(=C\c2ccncc2)SC1=S | 1 | -2 | -8 | -4 | 6 | 3
Cc1ccc(SCC(=O)N2CCN(c3ccccn3)CC2)cc1 | 3 | 0 | 0 | -1 | 7 | -3
N#C/C(=C(/O)COc1ccc(Cl)cc1)c1nc2ccccc2s1 | 2 | 70* | -4 | 0 | 72* | -5
CCCN1C(=O)/C(=C\C=C2\N(CC)c3ccccc3C2(C)C)SC1=S | -73 | 125* | 90* | / | -214 | -110
SMILES | IDE act | CRFR2-BP ag | cardiac RTF act | IDE inh | CRFBP-R2 block | Cardiac RTF inh
O=C(OCCN1C(=O)c2ccccc2C1=O)c1ccc(S(=O)(=O)N2CCCCCC2)cc1 | 4 | -1 | -5 | 3 | -8 | 2
O=[N+]([O-])c1ccc(N/N=C/c2c[nH]c3ccccc23)cc1 | 3 | 180* | 15 | 4 | -226 | -18
CC(=O)Nc1nc2ccccc2n1CCOc1ccccc1 | 4 | -1 | -5 | 0 | -11 | -6
COC(=O)c1ccccc1NS(=O)(=O)c1cn(C)c(=O)n(C)c1=O | -2 | -2 | -2 | 0 | 11 | -8
CN(C(=O)COC(=O)CCc1nc2ccccc2c(=O)[nH]1)C1CCS(=O)(=O)C1 (stereo unspecified) | -1 | 1 | 5 | 0 | 53* | 2
CCCCC(=O)Nc1cccc(-c2nn3c(C)nnc3s2)c1 | 0 | -1 | 3 | -1 | -5 | -1
Nc1c(C(=O)N2CCOCC2)sc2nc3c(cc12)CCC3 | -1 | 4 | -2 | 1 | 50* | -22
CCN1C(=O)/C(=C/C=C2\C=CN(CC)c3ccccc32)SC1=S | -5 | 0 | 4 | 8 | 53* | -4
CSc1ccc(S(=O)(=O)NCC(=O)OCC(=O)N(C)Cc2ccccc2)cc1[N+](=O)[O-] | 0 | 0 | 0 | 7 | 13 | -3
Cc1cc(C)c(NC(=O)c2ccc(CNS(=O)(=O)c3cc(C(F)(F)F)ccc3Cl)cc2)c(C)c1 | 0 | 3 | -4 | 6 | 59* | 0
C[C@H]1CN([C@@H](C)CO)C(=O)Cc2cc(NS(C)(=O)=O)ccc2O[C@@H]1CN(C)Cc1ccc(Cl)c(Cl)c1 | 6 | 1 | 2 | 4 | 55* | -11
CN1CCC2(CC1)Nc1nc(SCc3ccc(Cl)cc3)nn1C1=C2CN(C)CC1 | 4 | 1 | -3 | 7 | 86* | -7
CC(=NNC(=O)c1ccncc1)c1ccccc1Cl | 1 | -3 | 0 | / | 1 | -8
CNC(=S)N/N=C/C1=CCC2CC1C2(C)C (stereo unspecified) | 5 | -3 | 1 | 2 | -9 | 4
CC1C(=O)N2CCCc3cc(S(=O)(=O)N4CCN(c5ccc(F)cc5)CC4)cc1c32 (stereo unspecified) | 5 | -4 | -2 | -10 | 8 | 2
Cc1cccc(NC(=O)c2ccccc2O)c1C | 1 | 21 | -5 | -1 | 31 | -11
CC(C)(C)c1nc(CN2CCCCC2)cc(CN2CCCCC2)c1O | -2 | 0 | -7 | 0 | 81* | -6
COc1ccccc1C(=O)NC(=O)COC(=O)CNC(=O)c1ccccc1 | -3 | -2 | -7 | 4 | -8 | -4
CCN1CCN(CC(=O)Nc2cc(C(F)(F)F)ccc2OCCOC)CC1 | 2 | -3 | -2 | -3 | 19 | -3
COc1ccc(NC(=O)CSc2ccc3c4c(cccc24)C(=O)c2ccccc2-3)cc1 | -9 | 104* | 27 | 2 | -112 | -18
NS(=O)(=O)c1ccc(CCNC(=O)CSc2nc3ccccc3c(=O)n2CCN2CCOCC2)cc1 | 2 | -1 | -3 | 6 | 15 | 0
